# Bioassay records: PubChem, several laboratories
# Rows were chosen to be rich in hits. Some 3.2% of all compounds tested hit in one or more screens of this group.
# CDK5 p35 inh: inhibitors of human CDK5/p35 kinase, primary screen, biochemical, single concentration; Cyclin-dependent kinase 5 (Homo sapiens) + Cyclin-dependent kinase 5 activator 1 (Homo …; Recombinant CDK5/p35, ADP-Glo luminescence, 60 min; inhibition, % at 10 µM; actives 0.01% (n = 330,000);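 active means highest replicate inhibition of at least 50% and at least 75% of replicates reaching 50%; inconclusive means only one of the two criteria met; inactive means both criteria failed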
# dFosB act-1: activators of delta FosB homodimer, primary screen, biochemical, fluorescence polarization, TAMRA-CDK5 oligo, single point; activation, % at 25 µM; actives 0.99% (n = 340,000); Protein FosB (Mus musculus), P13346; AID 493131, 2011; purified delta FosB; percent of positive-control signal above neutral wells;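 active means mean activation above about 17%, with every replicate also reaching it, limit read from the data, passing the limit was not always enough; inconclusive means only one of the two conditions met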
# Target sequence (P13346 whole entry, looked up): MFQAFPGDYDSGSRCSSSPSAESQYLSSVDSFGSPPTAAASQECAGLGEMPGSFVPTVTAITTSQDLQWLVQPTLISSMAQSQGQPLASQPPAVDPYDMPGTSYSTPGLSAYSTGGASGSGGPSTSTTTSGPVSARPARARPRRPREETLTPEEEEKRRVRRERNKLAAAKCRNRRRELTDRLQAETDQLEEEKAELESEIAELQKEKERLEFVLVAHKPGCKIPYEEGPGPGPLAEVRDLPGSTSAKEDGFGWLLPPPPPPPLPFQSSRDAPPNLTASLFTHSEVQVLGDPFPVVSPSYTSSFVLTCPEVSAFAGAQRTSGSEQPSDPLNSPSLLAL
# esBAF inh: Bmi1 luciferase reporter increase in mESCs, primary screen, esBAF inhibitor project, mouse ES cells, Bmi1 luciferase knock-in, single point; 24 h; 100% = twice the neutral-well signal; reporter increase, % at 12.5 µM; actives 2% (n = 350,000); AID 602393, 2012; in the data active means activation above about 40%; inconclusive means no clear call, values can overlap the other calls;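 further: a rise in the Bmi1 reporter signal indicates esBAF inhibition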
# DYRK1A inh: rat Dyrk1A kinase inhibitors, primary screen, biochemical, single point, plate reader; Dual specificity tyrosine-phosphorylation-regulated kinase 1A (Rattus norvegicus), Q63470; ADP-Glo luminescence, NFATc1 peptide; inhibition, % at 12.5 µM; AID 504441, 2011; actives 0.43% (n = 310,000); in the data active means inhibition above about 50%
# Rtt109 Vps75: inhibitors of C. albicans Rtt109/Vps75 HAT, primary screen, biochemical, ThioGlo CoA-SH fluorescence, plate reader; inhibition, % at 34.9 µM; actives 0.16% (n = 330,000); purified Rtt109/Vps75, 4 h;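 active means inhibition of at least 50% in every replicate; inconclusive means best replicate reaches 50% inhibition but some replicates fall short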
# SMARCA2 act: SMARCA2 (BRM) function activators, primary screen, cell-based, luminescence, high throughput; activation, % at 9.1 µM; actives 1% (n = 370,000); MG213 cells, MMTV-luciferase reporter, dexamethasone, overnight; in the data active means activation above about 7.8%
# dFosB act-2: activators of mouse delta FosB DNA binding, confirmation, biochemical, fluorescence polarization, TAMRA-CDK5 oligo, cherry-picked samples | purified delta FosB; normalised: neutral wells 0, positive control 100 | shares compounds with dFosB act-1 | 2,400 tested, under 10 active | AID 588690, 2011 | activation, % at 24.9 µM;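 active means highest replicate activation at or above 34% and every replicate reaching that threshold; inconclusive means meets only one of the two criteria; inactive means meets neither criterion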;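 further: higher polarization means more probe DNA bound by delta FosB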
# SMARCA2 conf: SMARCA2 (BRM) function activators, confirmation, cell-based, luminescence, triplicate; shares compounds with SMARCA2 act; MG213 cells, MMTV-luciferase with dexamethasone, overnight; MG213 cells expressing E1A, Rb sequestered; DMSO wells 0%, reference activator 100%; activation, % at 9.1 µM; actives 30% (n = 3,500);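 active means activation above its plate's cutoff, the mean activation of tested wells plus 3 SD, cut at about 7.9% in these data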
# GAL4-VP16 Luc: GAL4-VP16 luciferase reporter activation, counter-screen for SMARCA2 (BRM) activator project, cell-based, pG5luc, luminescence, high throughput. activation, % at 9.1 µM. shares compounds with SMARCA2 act. AID 686939, 2013. actives 41% (n = 3,500). HEK293 GAL4-VP16 pG5luc reporter; scaled: DMSO wells 0%, SAHA wells 100%;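 active means activation above the solvent-only control well mean plus 3 SD, averaged across control plates, cut at about 5.2% in these data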
# Numbers stand for hits; i = inactive; ? = inconclusive; nt = no result given.
SMILES,CDK5 p35 inh,dFosB act-1,esBAF inh,DYRK1A inh,Rtt109 Vps75,SMARCA2 act,dFosB act-2,SMARCA2 conf,GAL4-VP16 Luc
O=C(NCC1OCCc2ccccc21)c1ccc(NC(=O)c2ccc(Cl)cc2Cl)cc1 (configuration not stated),i,45,nt,i,i,9.4,i,i,i
COc1ccc(Nc2nc(Cl)nc(Nc3ccc(OC)cc3)n2)cc1,i,i,nt,i,i,i,nt,nt,nt
COc1ccc(OCC(O)CN2CCC(CN3C(=O)c4cccc5cccc(c45)C3=O)CC2)cc1 (configuration not stated),i,45,nt,i,i,11,i,i,i
C[C@@H]1CN([C@@H](C)CO)C(=O)c2cc(NC(=O)Cc3ccccc3)ccc2O[C@@H](C)CCCCO[C@H]1CN(C)S(=O)(=O)c1cccs1,nt,nt,i,nt,nt,nt,nt,nt,nt
Cc1cc(C)c2c(N)c3ccccc3nc2n1,i,31,i,i,i,19,i,30,i
COc1ccc(-c2nnc(SCC(=O)Nc3cccc(Cl)c3)o2)cc1,i,38,i,i,nt,12,i,i,7.2
C[C@H]1CN([C@@H](C)CO)C(=O)c2cc(NC(=O)CCC(F)(F)F)ccc2O[C@H]1CN(C)C(=O)Nc1ccc2c(c1)OCO2,nt,nt,i,nt,nt,nt,nt,nt,nt
Clc1ncccc1-c1nnn(-c2ccccc2)n1,i,i,i,i,i,i,nt,nt,nt
CCN(CC)CCn1c2ccccc2c2cnc(N)c(C#N)c21,i,62,nt,i,i,47,i,71,i
C[C@@H]1CN([C@@H](C)CO)C(=O)c2cc(NS(C)(=O)=O)ccc2O[C@H]1CN(C)Cc1ccc(Cl)c(Cl)c1,nt,nt,i,nt,nt,nt,nt,nt,nt
COC(=O)c1ccc2c(c1)C(C)(C)C(/C=C/c1ccc(O)cc1)=[N+]2C,i,119,nt,i,i,14,i,i,i
C[C@H](CO)N1C[C@H](C)[C@H](CN(C)C(=O)Nc2ccccc2)Oc2ccc(NC(=O)Nc3ccc(F)cc3)cc2CC1=O,nt,nt,i,nt,nt,nt,nt,nt,nt
COc1ccc(S(=O)(=O)N[C@H]2CC[C@@H](CC(=O)N3CCc4ccccc4C3)O[C@@H]2CO)cc1,nt,nt,i,nt,nt,nt,nt,nt,nt
O=C(O)c1ccc2[nH]c3c(c2c1)CSCC3,i,i,i,i,i,nt,nt,nt,nt
CC(=O)NC(=O)c1ccc(-c2ccc(Cl)cc2)o1,i,26,i,i,nt,8.5,i,i,i
Cc1cc2oc(C(=O)Nc3nonc3C)c(C)c2cc1C,i,20,77,i,i,8.9,i,i,11
Cc1cc(N2CCCC2)nc2ccc(NC(=S)NCCCN3CCC(C)CC3)cc12,i,46,nt,i,i,12,i,19,i
COC(=O)c1c(-c2ccc(C)cc2)csc1NC(=O)c1c(-c2ccccc2)noc1C,nt,nt,nt,nt,nt,i,nt,nt,nt
CN(C)CCN(C(=O)/C=C/c1cccs1)c1nc2c(F)cc(F)cc2s1,i,53,nt,i,i,23,i,23,i
COc1cc(C=C2C(=O)C=CC2=O)ccc1O,nt,nt,nt,nt,nt,i,nt,nt,nt
